Compound activity from PubChem.
Sampled rows, rich in hits. Any-hit rate of the full collection: about 17%.
DT40 TDP1 no CPT – qHTS for Inhibitors of human tyrosyl-DNA phosphodiesterase 1 (TDP1): qHTS in cells in absence of CPT; DT40 Tdp1-/- hTDP1 cells, no CPT, ATP luminescence, 48 h; Potency, µM (highest dose often 46.2 µM), without a hit: at the top dose activity change, negative = growth inhibition, most hits filed as inhibitors; actives 15% (n = 420,000); AID 686978, 2013; also: % is scaled to controls: 0 for no effect and ±100 for the full control effect; nearly all actives have a fitted effect of over 55% in size
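DT40 Tdp1-/-;hTDP1 cells, no CPT (DMSO vehicle only), 400 cells/well; compounds pin-transferred; ≥48 hr, 37 °C; CellTiter-Glo 30 min RT dark, luminescence read.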
DT40 TDP1 CPT – DT40-hTDP1 cell growth loss with CPT. chicken DT40 Tdp1-/-;hTDP1 cells + 20 nM CPT, ATP luminescence, 48 h. Potency, µM (highest dose often 46.2 µM), without a hit: top-dose activity change, negative = growth inhibition, most hits filed as inhibitors. actives 12% (n = 420,000); also: % is scaled to controls: 0 for no effect and ±100 for the full control effect; nearly all actives have a fitted effect of over 55% in size
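Chicken DT40 Tdp1-/- cells stably complemented with human TDP1 were seeded at 400 cells/well in medium containing 20 nM camptothecin, exposed to pin-transferred compounds, and grown at 37 °C for at least 48 hr. Viability was read as ATP luminescence.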
TDP1 inh – blocks human tyrosyl-DNA phosphodiesterase 1; recombinant TDP1, AlphaScreen DNA substrate cleavage; actives 0.28% (n = 350,000); Q9NUW8; AID 485290; Potency, µM (top dose mostly 130 µM), without a hit: at the highest dose activity change, negative = inhibition, usual class: inhibitors; also: % is scaled to controls: 0 for no effect and ±100 for the full control effect; nearly all actives have a fitted effect of over 40% in size
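Signal: AlphaScreen proximity between streptavidin donor and anti-FITC acceptor beads on intact substrate. Reaction: Tdp1 1 nM, substrate 15 nM final, 5 min RT after 15 min compound preincubation.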
ClpP mod – qHTS Assay for Activators of ClpP | ATP-dependent Clp protease proteolytic subunit (Bacillus subtilis (strain 168)), P80244 | purified B. subtilis ClpP, FRET peptide cleavage, 20 min | Potency, µM (highest dose often 57.5 µM), inactives show at the top dose activity change, negative = active | actives 1.9% (n = 340,000) | AID 651965, 2013; active = well fitted falling curve with a large enough effect; inconclusive = small, poorly fitted or top-dose-only effect; inactive = no such curve, though single readings can be large or run the other way; also: the source files actives as falling curves though it sought activators and does not explain the sign; nearly all actives have a fitted effect of over 65% in size
Target sequence (P80244 whole entry, looked up): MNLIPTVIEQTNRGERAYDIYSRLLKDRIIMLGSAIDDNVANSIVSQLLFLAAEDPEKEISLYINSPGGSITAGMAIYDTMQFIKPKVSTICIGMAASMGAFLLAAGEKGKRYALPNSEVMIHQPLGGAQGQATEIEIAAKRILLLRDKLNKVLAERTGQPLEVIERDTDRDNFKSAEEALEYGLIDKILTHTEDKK
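ClpP 10 microg/mL final, pH 8 Tris/KCl buffer with BSA, glycerol, Tween-20; compound pinned in; FRET-FV substrate; RT 20 min; Ex320/Em430; ΔFRET vs ADEP 5.8 microM, DMSO, no enzyme.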
An asterisk follows results filed as active; ? = inconclusive; / = no result shown; [ ] = remark or other dose. Unless noted, calls follow the shape of the dose curve; as a rule, active = well fitted curve in the direction sought with a large enough effect; inconclusive = small, poorly fitted or top-dose-only effect, or another doubt; inactive = no such curve, though single readings can be large; an effect the other way counts as inactive or inconclusive. Potency is read from the fitted curve at half-maximal effect.

SMILES	DT40 TDP1 no CPT	DT40 TDP1 CPT	TDP1 inh	ClpP mod
Cc1ccc(CS(=O)(=O)CC(C)(O)c2ccccc2)cc1 (centres undefined)	12.7%	-7.8%	/	-0.2%
Cc1ccc(-c2nnc(N3CCN(C(=O)CN4CCOCC4)CC3)c3ccccc23)cc1	16.4µM*	-27.4%	1.1%	-0.9%
O=C(Nc1nc(-c2ccccn2)cs1)c1ccc(Cl)s1	0.92µM*	1.03µM*	9.8%	-1.1%
CCOc1ccc(CNC(=O)Cn2ccc3cc(S(=O)(=O)N4CCCCC4)ccc32)cc1	?	?	-8.5%	-6.4%
CC(C)(C)NC(=O)CN(C(=O)c1csnn1)c1cccc2c1CCCC2	-21.8%	-4.5%	0.0%	/
O=C(O)CCNC(=O)/C(=C\c1ccco1)NC(=O)c1ccco1	8.4%	-0.9%	/	-0.4%
CC1Cc2nc(SCC(=O)NCC3CCCO3)n(Cc3ccccc3)c(=O)c2S1 (centres undefined)	-15.5%	1.3%	2.2%	0.4%
OC[C@@H]1[C@@H](c2ccc(Cl)cc2)C(c2ccccc2)=NN1c1ccccc1	16.4µM*	?	?	4.2%
CSc1nnc(-c2sc3cc(C(F)(F)F)cnc3c2-c2ccccn2)n1C	?	?	6.6%	28.2µM*
C#CCNC(=O)C[C@@H]1C[C@@]2(C(=O)OC)CC(C)(C)CC=C2N(CCCCCCCC)C1=O	16.4µM*	?	/	1.4%
CNC(=O)[C@@H]1C[C@H](NC2CCCCCCC2)CN1Cc1cccc(OC)c1OC	-27.7%	?	/	/
COCCNC(=S)N1CCc2cc(OC)c(OC)cc2C1c1cccs1 (centres undefined)	-30.2%	10.7%	9.8%	/
Cc1cc(-n2c(=O)[nH]c(=O)n(C)c2=O)ccc1Oc1ccc(S(=O)(=O)C(F)(F)F)cc1	16.8µM*	?	/	/
O=C(Nc1ccc2c(c1)C(=O)N(c1ccccc1)C2=O)c1cccs1	?	-3.5%	0.0%	3.9%
CCOC(=O)c1cn2nc(Oc3ccc(C#N)cc3)ccc2n1	-9.5%	13.7%	/	/
CCOc1ccc(OCC)c(NC(=O)C2CCN(S(=O)(=O)c3cn(C)cn3)CC2)c1	-3.1%	9.9%	6.2%	1.4%
O=C(Nc1cccc(-c2nc3ccccc3[nH]2)c1)c1ccccn1	13µM*	18.4µM*	10.1%	/
COc1ccc(OC)c(C(=O)N2CCc3c(cnc(C)c3CNS(=O)(=O)N(C)C)C2)c1	-11.3%	6.4%[9.04 µM]	/	/
Cc1ccccc1Cn1c(CN2CCC(C(=O)NCCN(C)C)CC2)cc2ccccc21	4.11µM*	3.26µM*	9.3%	-1.6%
CCOc1ccc(S(=O)(=O)c2ccc(C)cc2)c2c1no[n+]2[O-]	18.4µM*	14.6µM*	/	0.2%
COc1ccc(C(CNC(=O)C2COc3ccccc3O2)N2CCCC2)cc1 (centres undefined)	-3.9%	-4.7%	3.1%	1.1%
c1ccc(OCCNc2nc(NCC3CC3)nc3cc(-c4ccccc4)sc23)cc1	5.8µM*	5.8µM*	/	25.1µM*
O=C(CNC(=O)c1ccccc1F)NCCOc1ccccc1Cl	29.6%	-8.5%	3.0%	-0.2%
Fc1cccc(Cc2c(-c3ccco3)nc3ccc(Br)cn23)c1	16.4µM*	16.4µM*	/	-1.8%
CCCC(=O)N1CCCN(c2nc(N)c3cc(OC)c(OC)cc3n2)CC1	-20.6%	-5.1%	/	/
SMILES	DT40 TDP1 no CPT	DT40 TDP1 CPT	TDP1 inh	ClpP mod
CCCC(=O)Nc1ccc2c(c1)C(=O)N(CCC(=O)O)C2=O	-13.7%	-26.5%	6.8%	28.2µM*
Cc1cc(C(=O)N/N=C/c2ccc([N+](=O)[O-])cc2)c2ccccc2n1	3.26µM*	2.91µM*	4.7%	-2.1%
CCc1ccccc1NC(=O)CN(c1cc(C(F)(F)F)ccc1Cl)S(=O)(=O)c1ccccc1	?	?	/	-2.3%
CCOc1ccc(CCNC(=O)CCc2nnc3ccc(N4CCCCC4)nn23)cc1OCC	11.6µM*	?	/	-2.0%
CCN(CC)C(=O)c1cn(-c2cccc(OC)c2)c(=O)c2ccccc12	18.2%	-9.2%	/	-13.6%
CCOC(=O)OCC1OC(C#Cc2ccccc2)C=CC1OC(=O)OCC (centres undefined)	/	/	3.7%[21 µM]	/
COc1ccc(NC(=O)N2CCC(n3cnc4ccccc43)CC2)cc1	?	-11.9%	7.3%	-0.9%
COc1ccccc1CNC(=O)c1cnc(SC)nc1C	14.6µM*	23.1µM*	0.0%	1.0%
CCn1ccnc1CN(C)C(=O)c1cc(COc2ccccc2SC)on1	-29.0%	?	5.4%[56.1 µM]	-1.5%
COc1cc2[nH]c(=S)n(NC(=O)c3ccccc3)c(=O)c2cc1OC	-6.6%	-2.0%	2.6%	-4.1%
CCOC(=O)c1c(NC(=O)CN2C(=O)NC3(CCCCC3C)C2=O)sc(C)c1C (centres undefined)	20.6µM*	20.6µM*	3.2%	-2.8%
CC(=O)c1ccc(NC(=O)Cn2c(-n3nc(C)cc3C)nc(C)c(C)c2=O)cc1	?	?	2.6%	23.7%
CN(c1ccc(F)cc1)S(=O)(=O)N1CCCC(C(=O)NCCc2ccccc2)C1 (centres undefined)	?	20.6µM*	-5.1%	-0.2%
COc1ccccc1-c1cc(C(F)(F)F)nc(S(C)(=O)=O)n1	5.8µM*	3.66µM*	2.0%	-0.6%
CCN(CC)CC(C)OC(=O)c1ccccc1Cl (centres undefined)	-10.7%	-21.0%	2.5%	-1.7%
CCc1nc(SCC(=O)Nc2cccc(C(F)(F)F)c2)c2c(=O)n(C)c(=O)n(C)c2n1	9.2µM*	?	4.1%	-0.6%
CCCCCCCNC(=O)C1(CC2CC(c3ccccc3)=NO2)CCNCC1 (centres undefined)	16.4µM*	?	/	-3.9%
CN(C)c1ccc(-c2nc3ccccc3n2C)cc1	13µM*	13µM*	6.9%	?
Cc1nc2ccc(S(=O)(=O)Nc3ccc(-c4nc5cccnc5s4)cc3)cc2s1	-22.8%	-1.4%	6.6%	4.1%
CCOc1ccc(N(CC(=O)N2CCC(Cc3ccccc3)CC2)S(C)(=O)=O)cc1	?	?	5.6%	/
